Screens (PubChem BioAssay)
AmpC inh detg: qHTS Inhibitors of AmpC Beta-Lactamase (assay with detergent); Potency, µM (series often up to 114 µM), actives largely listed as inhibitors; AmpC hydrolysis of nitrocefin, absorbance 480 nm, 0.01% Triton; 370,000 tested, 0.041% active; AID 485294, 2010; note: nearly all actives have a fitted effect of over 25% in size
Target sequence (P00811 whole entry, looked up): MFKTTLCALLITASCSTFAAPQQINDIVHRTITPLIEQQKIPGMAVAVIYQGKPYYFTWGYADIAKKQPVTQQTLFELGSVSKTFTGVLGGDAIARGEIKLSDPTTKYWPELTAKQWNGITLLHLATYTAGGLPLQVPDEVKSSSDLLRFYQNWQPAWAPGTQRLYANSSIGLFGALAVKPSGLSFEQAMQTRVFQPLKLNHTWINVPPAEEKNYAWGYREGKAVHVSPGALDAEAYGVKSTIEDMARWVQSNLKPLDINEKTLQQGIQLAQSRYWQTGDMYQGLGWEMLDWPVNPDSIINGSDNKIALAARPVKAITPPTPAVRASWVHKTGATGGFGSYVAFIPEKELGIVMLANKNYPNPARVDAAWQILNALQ
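20 mM phosphate pH 7.0 + 0.01% (detergent screen) or 0.0001% Triton X-100; 5.3 nM AmpC reagent; cpd preinc 15 min RT; nitrocefin (800 uM stock) to start; A480 q20 s × 4 min; Activity was normalised to no-enzyme and no-compound control wells.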
VACV Venus inh: qHTS for Stage-Specific Inhibitors of Vaccinia Orthopoxvirus: Venus Reporter Primary qHTS | Potency, µM (top dose mostly 36.5 µM), actives largely listed as inhibitors | 330,000 tested, 0.46% active | Vaccinia virus Venus reporter expression, fluorescence; calls by dose curve; tested in A549 cells; note: nearly all actives have a fitted effect of over 30% in size
Vaccinia mCherry: qHTS for Stage-Specific Inhibitors of Vaccinia Orthopoxvirus: mCherry Reporter Primary qHTS | Vaccinia virus mCherry reporter infection, fluorescence | Potency, µM (highest dose often 36.5 µM), actives largely listed as inhibitors | 310,000 tested, 0.63% active | AID 720579, 2013; calls by dose curve; tested in A549 cells; note: nearly all actives have a fitted effect of over 35% in size
AmpC inh no detg: qHTS Inhibitors of AmpC Beta-Lactamase (assay without detergent) | AmpC nitrocefin hydrolysis, absorbance 480 nm, 0.0001% Triton | 330,000 tested, 0.52% active | Potency, µM (top dose mostly 57.1 µM), actives largely listed as inhibitors | AID 485341, 2010; note: nearly all actives have a fitted effect of over 20% in size
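20 mM phosphate pH 7.0 + 0.01% (detergent screen) or 0.0001% Triton X-100; 5.3 nM AmpC reagent; cpd preinc 15 min RT; nitrocefin (800 uM stock) to start; A480 q20 s × 4 min; Activity was normalised to no-enzyme and no-compound control wells.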
A number is an active result. This is a sample that favours compounds with a hit; in the whole collection about 1.1% have one here. Unless noted, calls come from the whole dose curve; as a rule, active = well fitted curve in the direction sought with a large enough effect; inconclusive = small, poorly fitted or top-dose-only effect, or another doubt; inactive = no such curve, though single readings can be large; an effect the other way counts as inactive or inconclusive.

How did COc1ccc(OC)c2sc(NC(=O)C3=COCCO3)nc12 do in these assays?
AmpC inh detg: inactive; VACV Venus inh: inactive; Vaccinia mCherry: inactive; AmpC inh no detg: inactive

What do the screens show for `Cc1ncc2c(c1CNC(=O)c1cncs1)CCN(C(=O)c1csc(-c3cccs3)n1)C2`?
VACV Venus inh: inactive; Vaccinia mCherry: inactive

What do the screens show for `COc1ccccc1NC(=O)N1CCN(c2nnc(C)c3c(C)n(-c4ccc(Cl)cc4)nc23)CC1`?
AmpC inh detg: inactive; VACV Venus inh: inconclusive; Vaccinia mCherry: inconclusive

Results for CN(C)c1ccc(NC(=O)c2ccc([N+](=O)[O-])cc2Cl)cc1 ?
AmpC inh detg: 100µM; VACV Venus inh: inactive; Vaccinia mCherry: inactive; AmpC inh no detg: inactive

Results for COc1cc(C)c(CN2CCOc3ccc(C(O)c4cccnc4)cc3C2)cc1C (stereo unspecified) ?
VACV Venus inh: inactive; Vaccinia mCherry: inactive

Results for S=C(N/N=C/c1ccc2ncccc2c1)Nc1ccccc1 ?
AmpC inh detg: inactive; VACV Venus inh: 11µM; Vaccinia mCherry: 7.9µM; AmpC inh no detg: inactive

Results for O=C(OCCCOc1ccc(F)cc1)c1ccc(O)cc1O ?
AmpC inh detg: inactive; VACV Venus inh: inactive; Vaccinia mCherry: inactive; AmpC inh no detg: 3.2µM

How did CCS(=O)(=O)c1ncc(Cl)c(C(=O)Nc2ccc(S(=O)(=O)N3CCC(C)CC3)cc2)n1 do in these assays?
AmpC inh detg: inconclusive; VACV Venus inh: 18µM; Vaccinia mCherry: inconclusive; AmpC inh no detg: inactive

Results for CC12CCC(C(=O)N/N=C/c3ccc(O)cc3O)(OC1=O)C2(C)C (stereo unspecified) ?
AmpC inh detg: inactive; VACV Venus inh: inactive; Vaccinia mCherry: 14.1µM; AmpC inh no detg: inactive

Results for C/C(=N\NP(=S)(c1ccccc1)c1ccccc1)c1ccc(O)cc1O ?
AmpC inh detg: inactive; VACV Venus inh: inactive; Vaccinia mCherry: inconclusive; AmpC inh no detg: 15.8µM

Results for CC(C)CC(=O)N1C/C=C\C[C@@H](c2ccc(Cl)cc2)N(Cc2ccc(Cl)cc2)C(=O)[C@@H]1Cc1ccccc1 ?
VACV Venus inh: inactive; Vaccinia mCherry: inactive

What do the screens show for `N=c1n(CCN2CCCCC2)c2ccccc2n1CC(O)c1cccc(Br)c1` (stereo unspecified)?
AmpC inh detg: inactive; VACV Venus inh: inconclusive; Vaccinia mCherry: inconclusive; AmpC inh no detg: inactive

How did NC(=O)c1c(NC(=O)CN2C(=O)CCC2=O)sc2c1CCCCC2 do in these assays?
AmpC inh detg: inactive; VACV Venus inh: inactive; Vaccinia mCherry: inactive; AmpC inh no detg: 32µM

Results for COc1cc(-c2ccc3c(=O)c4ccccc4sc3c2)cc(OC)c1OC ?
VACV Venus inh: 14.1µM; Vaccinia mCherry: inactive; AmpC inh no detg: inactive

Results for COC(=O)[C@@H]1CCCN1C(=O)c1c(OC)cc(=O)n2c1CCN(Cc1ccc(C)o1)CC2 ?
VACV Venus inh: inactive; Vaccinia mCherry: inactive

What do the screens show for `Cc1ccc(SCC(=O)c2ccc(CC(=O)O)s2)cc1`?
AmpC inh detg: inactive; VACV Venus inh: inactive; Vaccinia mCherry: inactive; AmpC inh no detg: 20µM

How did O=C(c1ccco1)N(Cc1cc2cc3c(cc2nc1N1CCOCC1)CCC3)CC1CCCO1 (stereo unspecified) do in these assays?
VACV Venus inh: inactive; Vaccinia mCherry: inactive

How did Cc1cnc(SCC2CCCO2)nc1C1CCCN(Cc2cc3c(cc2Cl)OCO3)C1 (stereo unspecified) do in these assays?
VACV Venus inh: inactive; Vaccinia mCherry: inactive

Results for O=C(Nc1nc2cc3c(cc2s1)OCCO3)c1ccc([N+](=O)[O-])o1 ?
AmpC inh detg: inactive; VACV Venus inh: inactive; Vaccinia mCherry: inconclusive; AmpC inh no detg: inactive

Results for CCN(CC)C1CCN(C(=O)c2cnn(-c3nccc(-c4ccccc4OC)n3)c2-c2ccco2)C1 (stereo unspecified) ?
VACV Venus inh: inactive; Vaccinia mCherry: inactive

How did Cn1cnc([N+](=O)[O-])c1Oc1ccc2ccccc2c1 do in these assays?
AmpC inh detg: inactive; VACV Venus inh: 7.94µM; Vaccinia mCherry: 6.31µM; AmpC inh no detg: inactive

How did Cc1cc(C)c2nc(NC(=O)c3ccc([N+](=O)[O-])o3)sc2c1 do in these assays?
AmpC inh detg: inconclusive; VACV Venus inh: inconclusive; Vaccinia mCherry: 10µM; AmpC inh no detg: inactive

What do the screens show for `CCn1c(=NC(=O)c2ccco2)sc2cccc(F)c21`?
AmpC inh detg: inconclusive; VACV Venus inh: inactive; Vaccinia mCherry: inactive; AmpC inh no detg: 3.5µM

What do the screens show for `COc1ccc(CN(CCN(C)C)c2ncccn2)cc1`?
VACV Venus inh: inconclusive; Vaccinia mCherry: inactive
